PI5P4Ka inh – inhibitors of human PI5P4K alpha; 330,000 compounds, 1.2% hits; P48426; AID 652105; max response, %; PI5P4Kalpha enzyme, ADP-Glo luminescence, 60 min; hits give low values; active = max response of -50% or lower; inconclusive = between -30% and -50%; inactive = -30% or higher; also: value at the top dose of about 77 µM
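Single end-point luminescence (ADP-Glo) quantified ADP from PI5P4Kalpha turnover; ATP 5 microM final, 1 h at RT, 0.1% CHAPS and 0.28 mM EGTA in HEPES pH 7.4.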
BAZ2B block – blocks human BAZ2B | Q9UIF8 | AlphaScreen BAZ2B-H3K14Ac peptide displacement | Potency, µM (titrated, usually from 114 µM), usual class: inhibitors | 360,000 compounds, 4.4% hits; also: nearly all actives have a fitted effect of over 60% in size
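Protein-peptide AlphaScreen: BAZ2B 50 nM, b-H3K14Ac 50 nM, 1x PBS pH 7.4 + 0.01% Tween-20. Preincubation 30 min RT; cpd 30 min RT (top 110 uM); beads 20 min RT, light-protected.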
HP1b binding inh – inhibitors of HP1-beta chromodomain binding to methylated histone tails; P83916; AlphaScreen HP1-beta / biotin-H3K9me3 peptide binding; Potency, µM (titrated, usually from 114 µM), most hits filed as inhibitors; 390,000 compounds, 0.56% hits; AID 540317; also: nearly all actives have a fitted effect of over 70% in size
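AlphaScreen: HP1-beta (50 nM) preformed 30 min with biotin-H3(1-18)K9me3 peptide (50 nM) in PBS pH 7.4, 0.01% Tween-20. Compound added for 30 min at RT, then streptavidin donor/nickel chelate acceptor beads (10 ug/mL) for 30 min.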
PLK1 PBD inh – PLK1 (human) polo-box domain binding inhibition; P53350; Plk1 PBD binding of FITC phosphopeptide, fluorescence polarization; Potency, µM, most hits filed as inhibitors; 360,000 compounds, 2.8% hits; AID 720504; also: series mostly up to about 57 µM; nearly all actives have a fitted effect of over 65% in size
JMJD2A Tudor inh – inhibitors of human JMJD2A Tudor domain; AID 504339; AlphaScreen JMJD2A-Tudor / H3K4me3 peptide binding; O75164; 390,000 compounds, 4.4% hits; Potency, µM (doses to about 114 µM), actives largely listed as inhibitors; also: nearly all actives have a fitted effect of over 50% in size
KAT2A inh – blocks human GCN5L2 histone acetyltransferase; GCN5L2 HAT assay, ThioGlo1 CoA-SH fluorescence; Potency, µM (highest dose often 58.9 µM), most hits filed as inhibitors; 390,000 compounds, 0.21% hits; AID 504327
Target sequence (Q92830 whole entry, looked up): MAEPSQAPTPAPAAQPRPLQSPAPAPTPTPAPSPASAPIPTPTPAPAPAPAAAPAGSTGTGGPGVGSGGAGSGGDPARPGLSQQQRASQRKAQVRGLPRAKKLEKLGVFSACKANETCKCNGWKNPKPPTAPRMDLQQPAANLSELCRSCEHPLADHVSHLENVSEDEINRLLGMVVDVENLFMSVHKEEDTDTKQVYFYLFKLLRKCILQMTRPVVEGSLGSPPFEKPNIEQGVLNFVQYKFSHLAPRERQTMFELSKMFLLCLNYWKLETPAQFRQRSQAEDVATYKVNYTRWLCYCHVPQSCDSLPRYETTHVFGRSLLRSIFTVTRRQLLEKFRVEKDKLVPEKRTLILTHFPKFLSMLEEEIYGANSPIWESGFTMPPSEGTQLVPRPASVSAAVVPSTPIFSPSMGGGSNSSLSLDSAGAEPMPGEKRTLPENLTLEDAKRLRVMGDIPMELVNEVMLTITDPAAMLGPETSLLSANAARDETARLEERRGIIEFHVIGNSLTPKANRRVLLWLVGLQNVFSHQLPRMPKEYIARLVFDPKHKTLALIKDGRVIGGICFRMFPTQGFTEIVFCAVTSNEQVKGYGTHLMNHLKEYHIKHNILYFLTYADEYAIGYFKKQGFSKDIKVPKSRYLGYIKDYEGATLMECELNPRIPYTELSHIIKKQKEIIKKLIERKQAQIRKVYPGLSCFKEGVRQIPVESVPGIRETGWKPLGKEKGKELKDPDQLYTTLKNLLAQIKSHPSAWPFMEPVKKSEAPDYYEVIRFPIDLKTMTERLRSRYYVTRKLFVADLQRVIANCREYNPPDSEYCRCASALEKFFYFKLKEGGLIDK
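Fluorescence readout, Ex340nm/Em540nm: ThioGlo1 (50uM final) reacts with free CoA thiol released as 20nM GCN5L2 acetylates H3(1-25) peptide (75uM) using acetyl-CoA (70uM). Compound and enzyme sat 15 min beforehand; 20 min room-temperature reaction.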
Hits are given with their value; [ ] = remark or other dose. Only some compounds are listed: those with a hit (about 7% of all), similar ones and a draw of the others. Unless noted, calls follow the shape of the dose curve; as a rule, active = well fitted curve in the direction sought with a large enough effect; inconclusive = small, poorly fitted or top-dose-only effect, or another doubt; inactive = no such curve, though single readings can be large; an effect the other way counts as inactive or inconclusive.

For CC(C1CC1)N(Cc1ccccc1)C(=S)Nc1ccccc1Cl (stereo not drawn) the results were PI5P4Ka inh inactive, BAZ2B block inactive, HP1b binding inh inactive, PLK1 PBD inh inactive, JMJD2A Tudor inh inactive and KAT2A inh inactive.
`CN(C)CCCN(C(=O)c1ccc(S(=O)(=O)N(C)Cc2ccccc2)cc1)c1nc2cc3c(cc2s1)OCO3` gave PI5P4Ka inh inactive, BAZ2B block inconclusive, HP1b binding inh inactive, PLK1 PBD inh inactive, JMJD2A Tudor inh 50µM and KAT2A inh inactive.
Screening CN1CCc2c1nc1ccccc1c2NC(=O)CN1CCCC1 returned PI5P4Ka inh inactive, BAZ2B block inconclusive, HP1b binding inh inactive, PLK1 PBD inh inactive, JMJD2A Tudor inh 5.6µM and KAT2A inh inactive.
Screening O=C(Cc1cccc2ccccc12)NC(NC(=S)Nc1ccccc1Cl)C(Cl)(Cl)Cl (stereo not drawn) returned PI5P4Ka inh inactive, BAZ2B block inactive, HP1b binding inh inconclusive, PLK1 PBD inh 24µM, JMJD2A Tudor inh inactive and KAT2A inh inactive.
`Cc1ccc2[nH]c(=O)c(CN(C(=O)c3cccc(Cl)c3)C(C)(C)C)cc2c1` gave BAZ2B block inactive, HP1b binding inh inactive, JMJD2A Tudor inh inactive and KAT2A inh inactive.
`CCn1c(CNC(=O)c2ccc(Cl)cc2)nnc1SCC(=O)NC1=NCCS1` gave PI5P4Ka inh inactive, BAZ2B block inactive, HP1b binding inh inactive, PLK1 PBD inh inactive, JMJD2A Tudor inh inactive and KAT2A inh inactive.
For COC(=O)c1cc(C(=O)c2cc(F)ccc2O)cn2c(=O)c3c(C)c(C)sc3nc12 the results were PI5P4Ka inh inactive, BAZ2B block inactive, HP1b binding inh inactive, PLK1 PBD inh inconclusive, JMJD2A Tudor inh 40µM and KAT2A inh inactive.
For CCCS(=O)(=O)N1CCN(C(=O)c2ccco2)CC1 the results were BAZ2B block inactive, HP1b binding inh inactive, PLK1 PBD inh inactive, JMJD2A Tudor inh inactive and KAT2A inh inactive.
For CN(CC(=O)Nc1ccccc1C(=O)NC1CC1)Cc1ccc(Cl)s1 the results were PI5P4Ka inh inactive, BAZ2B block inactive, HP1b binding inh inactive, PLK1 PBD inh inactive, JMJD2A Tudor inh inactive and KAT2A inh inactive.
For C#CCOc1c(Cl)cc(/C=C2/C(=O)ON=C2C)cc1OCC the results were PI5P4Ka inh inactive, BAZ2B block inactive, HP1b binding inh inactive, PLK1 PBD inh 6µM, JMJD2A Tudor inh inactive and KAT2A inh inactive.
For CN(C)S(=O)(=O)c1cccc(NC(=S)Nc2ccc3cn[nH]c3c2)c1 the results were PI5P4Ka inh inactive, BAZ2B block inactive, HP1b binding inh inactive, PLK1 PBD inh 21µM, JMJD2A Tudor inh inactive and KAT2A inh inactive.
For C=CCOc1c(Cl)cc(CNc2ccc(C)c(Cl)c2)cc1OC the results were BAZ2B block inactive and KAT2A inh inactive.
For Nc1c(Br)cc(Br)c2c1C(=O)c1c(cccc1S(=O)(=O)O)C2=O the results were PI5P4Ka inh -57, HP1b binding inh inconclusive, PLK1 PBD inh inactive and JMJD2A Tudor inh inconclusive.
CCOCCCNC(=O)c1ccc2c(=O)n(CCCOCC)c(=S)[nH]c2c1 was read as PI5P4Ka inh inactive, BAZ2B block inactive, HP1b binding inh inactive, PLK1 PBD inh inactive, JMJD2A Tudor inh inactive and KAT2A inh inactive.
`Cn1ccc(NC(=O)Nc2cccc([N+](=O)[O-])c2)n1` gave PI5P4Ka inh inactive, BAZ2B block inactive, HP1b binding inh inactive, PLK1 PBD inh inconclusive, JMJD2A Tudor inh inactive[11.4 µM] and KAT2A inh inactive.
Screening Cn1c(=O)[nH]c(Nc2ccc(F)cc2)c([N+](=O)[O-])c1=O returned PI5P4Ka inh -60.3, BAZ2B block inactive, HP1b binding inh inactive, PLK1 PBD inh inactive, JMJD2A Tudor inh inconclusive and KAT2A inh inactive.
`COc1ccccc1CN1CCSCC1` gave BAZ2B block 50.1µM, HP1b binding inh 70.8µM, PLK1 PBD inh inactive, JMJD2A Tudor inh 6.31µM and KAT2A inh inactive.
For O=C(NCCc1ccccc1)C(=O)NCC(c1ccco1)S(=O)(=O)c1cccs1 (stereo not drawn) the results were BAZ2B block inactive, HP1b binding inh inactive, JMJD2A Tudor inh inactive and KAT2A inh inactive.
Screening COc1ccc(-c2oc3c(c2C(=O)OCCCO)C(OCCCCCO)CCC3)cc1 (stereo not drawn) returned PI5P4Ka inh inactive and PLK1 PBD inh inactive.
For CCn1c(C)cc(/C=C2\NC(=O)N(Cc3ccccc3)C2=O)c1C the results were PI5P4Ka inh inactive, BAZ2B block inactive, HP1b binding inh inactive, PLK1 PBD inh inactive, JMJD2A Tudor inh 89.1µM and KAT2A inh inactive.
`c1ccc(-c2ccc(OCCN3CCCC3)cc2)cc1` gave KAT2A inh inactive.
O=C1NC(=Nc2ccc(Cl)cc2)/C(=C/c2ccco2)S1 was read as PI5P4Ka inh inconclusive, BAZ2B block 50µM, HP1b binding inh inactive, PLK1 PBD inh inactive, JMJD2A Tudor inh 11µM and KAT2A inh inactive.
`O=C(COC(=O)c1ccc(Cl)nc1)Nc1nnc(-c2ccccc2)o1` gave PI5P4Ka inh inactive, BAZ2B block 50µM, HP1b binding inh inactive, PLK1 PBD inh inactive, JMJD2A Tudor inh 79µM and KAT2A inh inactive.
For O=C(NCCc1ccccc1)C1(c2ccccc2)CCCC1 the results were PI5P4Ka inh inactive, BAZ2B block inactive, HP1b binding inh inactive, PLK1 PBD inh inactive, JMJD2A Tudor inh inactive and KAT2A inh inactive.
For O=C(CCc1ccccc1)Nc1nnc(-c2ccccn2)o1 the results were PI5P4Ka inh inactive, BAZ2B block 50.1µM, HP1b binding inh inactive, PLK1 PBD inh inactive, JMJD2A Tudor inh 20µM and KAT2A inh inactive.
Screening CC1CC(C)CN(CC(=O)NNC(=O)COc2ccc(Cl)cc2)C1 (stereo not drawn) returned PI5P4Ka inh inactive, BAZ2B block inconclusive, HP1b binding inh inactive, PLK1 PBD inh inactive, JMJD2A Tudor inh inactive and KAT2A inh inactive.
O=C(NCCCn1ccnc1)C(=O)NCC1OCCN1S(=O)(=O)c1ccc2c(c1)OCCO2 (stereo not drawn) was read as PI5P4Ka inh inactive, BAZ2B block 39.8µM, HP1b binding inh inactive, PLK1 PBD inh inactive, JMJD2A Tudor inh inconclusive and KAT2A inh inactive.
`CN(C(=O)CSc1nc2ccc(NC(=O)c3cccs3)cc2s1)c1ccccc1` gave BAZ2B block inactive, HP1b binding inh inactive, JMJD2A Tudor inh inactive and KAT2A inh inactive.
CCOc1ccc(C(=O)Nc2cc(C)ccn2)cc1 was read as PI5P4Ka inh inconclusive, BAZ2B block inactive, HP1b binding inh inactive, PLK1 PBD inh 3µM, JMJD2A Tudor inh 13µM and KAT2A inh inactive.
CC(=O)Nc1cccc(OCc2cccc(C3Nc4ccccc4C(=O)N3Cc3ccco3)c2)c1 (stereo not drawn) was read as JMJD2A Tudor inh 31.6µM.
Screening CC1(C)SC2c3ccccc3C(=O)N2[C@@H]1C(=O)NC1CC1 (stereo partly drawn) returned PI5P4Ka inh inactive, BAZ2B block inactive, HP1b binding inh inactive, PLK1 PBD inh inactive, JMJD2A Tudor inh inactive and KAT2A inh inactive.
Screening CCCc1cc(N2CCN(c3ccccc3F)CC2)n2cnnc2n1 returned BAZ2B block inactive, HP1b binding inh inactive, JMJD2A Tudor inh inactive and KAT2A inh inactive.
C/C(=N\NC(=O)c1ccccn1)c1ccc(Cl)cc1 was read as PI5P4Ka inh inactive, BAZ2B block inconclusive, HP1b binding inh inactive, PLK1 PBD inh inactive, JMJD2A Tudor inh inactive and KAT2A inh inactive.

Assay outcomes as filed in PubChem.
